In PubChem BioAssay (NCATS):
Records with an inconclusive call do not appear. Unmarked numbers belong to inactive results. Calls follow the shape of the dose curve; as a rule, active = well fitted curve in the direction sought with a large enough effect; inconclusive = small, poorly fitted or top-dose-only effect, or another doubt; inactive = no such curve, though single readings can be large or run the other way.

What follows are compounds tested against Glucagon-like peptide 1 receptor (Homo sapiens) (UniProt P43220) (assay: qHTS of GLP-1 Receptor Agonists: LOPAC Validation (AID 624148;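 also: luminescence from a luciferase reporter switched on by cAMP; 0% is about no effect; higher luminescence signal means agonism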)). Settings: GLP-1R agonist cell assay; series mostly up to 46.1 µM; activation: at the top concentration.
Sequence of Glucagon-like peptide 1 receptor (Homo sapiens) (P43220 whole entry, looked up): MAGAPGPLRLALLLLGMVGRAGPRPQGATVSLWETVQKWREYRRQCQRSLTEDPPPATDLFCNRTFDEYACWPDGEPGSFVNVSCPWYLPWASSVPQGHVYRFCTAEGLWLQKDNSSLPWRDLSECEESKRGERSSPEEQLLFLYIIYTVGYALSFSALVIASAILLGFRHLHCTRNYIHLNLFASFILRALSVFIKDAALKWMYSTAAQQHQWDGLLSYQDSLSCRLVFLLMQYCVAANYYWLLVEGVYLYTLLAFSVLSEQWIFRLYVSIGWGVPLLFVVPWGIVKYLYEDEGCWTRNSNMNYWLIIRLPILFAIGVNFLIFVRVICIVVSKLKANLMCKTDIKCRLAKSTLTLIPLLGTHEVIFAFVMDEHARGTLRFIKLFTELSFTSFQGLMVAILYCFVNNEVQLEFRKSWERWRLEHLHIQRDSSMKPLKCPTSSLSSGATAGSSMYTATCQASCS
From the text: The overall goal of this project was to develop a novel assay for discovering small molecule ligands for class B1 G protein-coupled receptors (GPCRs). Very few agonists (or inverse agonists) with generally weak activity for this entire group of physiologically important receptors are known to date. To establish proof-of-principle that this critical bottleneck can be overcome with a suitable screening approach, our studies focused on the class B1 receptor for glucagon-like peptide-1 (GLP-1R), a potential therapeutic target for diabetes and neurodegenerative disease.
The assay was developed in a "mix and measure" format using a cell-based functional readout. Toward this goal, stably transfected HEK293 cell clones were established that co-express (i) a cAMP-responsive luciferase reporter gene, and (ii) GLP-1Rs that upon ligand interaction either stimulate (agonists) or inhibit (inverse agonists) luciferase activity. In different cell lines to be used for screening, expressed GLP-1Rs are specifically optimized for high sensitivity detection of either weak agonists (hypersensitive receptor) or inverse agonists (constitutively active receptor mutant). In addition, control cell lines were developed that express either the cAMP-responsive reporter gene without recombinant GLP-1Rs (enabling initial exclusion of GLP-1R independent effects of candidate probes), or the reporter gene together with wild type GLP-1Rs (for confirmation of probe activity at this receptor), or the reporter gene in combination with the constitutively active orphan receptor GPR119 (enabling initial exclusion of GLP-1R independent inhibitory effects of candidate inverse agonists).
To that end, this assay was optimized for 1536-well format and screened against the MLSMR.
NIH Molecular Libraries Probe Production Network [MLPCN]
NIH Chemical Genomics Center [NCGC]
PI Name: Martin Beinborn, Tufts Medical Center
In a white solid 1536-well plate, 6 uL of cells are dispensed in DMEM without phenol red, 10% Nu serum, and 1% pen-strep medium. The plates are then incubated for 12 hours at 37 deg C at 5% CO2 before 23 nL of compounds are added. After a 4-6 hr incubation at37 deg C and 5% CO2, 3 uL of detection reagent are added and after a 12 min incubation at RT, a luminescent read is obtained on the ViewLux.
In the case of `CC(C)NCC(O)c1ccc(NS(C)(=O)=O)cc1` (configuration not stated), the “activation” value is reported as 0.702%.
`CC1CC2C3CCC4=CC(=O)C=C[C@]4(C)[C@@]3(F)[C@@H](O)C[C@]2(C)[C@@]1(O)C(=O)CO` (some centres not stated) was tested, and the “activation” value was -1.98%.
`OCc1ccc(-c2nn(Cc3ccccc3)c3ccccc23)o1` was tested, and the “activation” value was -1.37%.
For `NC(=O)c1cccc(N)c1`, the “activation” value was -0.761%.
With `COc1cc2nc(N3CCCN(C)CC3)nc(NC3CCN(Cc4ccccc4)CC3)c2cc1OC` the “activation” value was -0.508%.
With `CC(=O)[C@H]1CC[C@H]2[C@@H]3CCC4=CC(=O)CC[C@]4(C)[C@H]3CC[C@]12C` the “activation” value was 6.04%.
With `Nc1nc(N)c2nc(CNc3ccc(C(=O)NC(CCC(=O)O)C(=O)O)cc3)cnc2n1` (configuration not stated) the “activation” value was 0.922%.
`O=C(O)C1CCCN(CCC=C(c2ccccc2)c2ccccc2)C1` (configuration not stated) was tested, and the “activation” value was -0.912%.
In the case of `Cc1ccc(S(=O)(=O)N[C@@H](Cc2ccccc2)C(=O)CCl)cc1`, the “activation” value is reported as -0.115%.
For `CCCCS(=N)(=O)CCC(N)C(=O)O` (configuration not stated), the “activation” value was 0.994%.
In the case of `CCN(CC)CC#CCOC(=O)C(O)(c1ccccc1)C1CCCCC1` (configuration not stated), the “activation” value is reported as -1.32%.
In the case of `NC(=O)c1ccc2[nH]ccc2c1`, the “activation” value is reported as -1.45%.
In the case of `CCN1CCCC1CNC(=O)c1cc(S(N)(=O)=O)ccc1OC` (configuration not stated), the “activation” value is reported as -1.66%.
With `N[C@@H](Cc1ccc(O)c(O)c1)C(=O)O` the “activation” value was -1.48%.
In the case of `CC1=C(C(=O)O)N2C(=O)[C@@H](NC(=O)C(N)c3ccccc3)[C@H]2SC1` (some centres not stated), the “activation” value is reported as -1.13%.
In the case of `COc1cc2ncnc(Nc3cccc(Cl)c3)c2cc1OC`, the “activation” value is reported as 9.81%.
With `CCN(CC)CCn1c(=O)c(Cc2ccc(OC)cc2)nc2ccccc21` the “activation” value was 10.7%.
